# In PubChem BioAssay:
# Active and inactive are the calls of the source. Unless noted, how the calls were made is not given here.
# Assays:
# [1] = HepG2 liver cancer cell viability effects, profiling panel, resazurin fluorescence, 24 h, PK04 Diversity Set (AID 1172); settings: higher = more signal
# [2] = basal S. cerevisiae growth modulation, no modifier, primary screen, OD600, strain BY4716, 24 h, basal condition (AID 1173); settings: OD600, 24 h, higher = more signal, called active from +8 up or from −8 down
# [3] = MM1S myeloma cell viability, profiling panel, resazurin fluorescence, basal, 24 h, PK04 Diversity Set (AID 1174); settings: higher = more signal, called active from +8 up or from −8 down;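 further: MM1S multiple myeloma cell line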
# [4] = biological target: Dihydroorotate dehydrogenase (quinone), mitochondrial (Plasmodium falciparum (isolate 3D7)) (UniProt Q08210); experiment: PfDHODH enzyme inhibitors, primary screen, biochemical, C-terminal His tag, absorbance 600 nm (AID 1175); settings: DCIP absorbance 600 nm, higher = more signal, called active from +8 up or from −8 down;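 further: recombinant parasite enzyme with a five histidine tag at its C terminus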
# Chain of Dihydroorotate dehydrogenase (quinone), mitochondrial (Plasmodium falciparum (isolate 3D7)) (Q08210 whole entry, looked up): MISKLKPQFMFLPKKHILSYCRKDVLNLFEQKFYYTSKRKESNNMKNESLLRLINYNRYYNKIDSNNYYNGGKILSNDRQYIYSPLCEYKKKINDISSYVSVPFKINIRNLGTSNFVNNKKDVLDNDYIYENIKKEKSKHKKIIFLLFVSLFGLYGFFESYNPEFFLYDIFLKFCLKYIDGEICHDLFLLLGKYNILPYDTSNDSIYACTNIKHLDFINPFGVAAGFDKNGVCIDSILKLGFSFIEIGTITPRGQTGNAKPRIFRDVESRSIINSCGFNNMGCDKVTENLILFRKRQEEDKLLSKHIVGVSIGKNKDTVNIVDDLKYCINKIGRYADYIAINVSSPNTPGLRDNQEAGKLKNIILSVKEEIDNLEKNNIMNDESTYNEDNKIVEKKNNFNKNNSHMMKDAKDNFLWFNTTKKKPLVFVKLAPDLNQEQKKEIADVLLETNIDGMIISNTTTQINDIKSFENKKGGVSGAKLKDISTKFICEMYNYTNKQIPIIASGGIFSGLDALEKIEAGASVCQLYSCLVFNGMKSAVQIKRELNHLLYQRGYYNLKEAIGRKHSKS
# [5] = P. aeruginosa biofilm formation inhibitors, primary screen, strain PAO1, LB-PBS medium, absorbance 600 nm (AID 1176); settings: P. aeruginosa PAO1 growth/biofilm, A600, 12 h; higher = more signal
# [6] = S. cerevisiae RM11-1a growth modifiers, primary screen, strain RM11-1a, OD600, basal, 24 h (AID 1177); settings: OD600, 24 h, higher = more signal, called active from +8 up or from −8 down;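 further: cultures grown under basal conditions with no added stressor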
# [7] = E. coli acrAB mutant growth effects, primary screen, E. coli filamentation inducers, strain DRC39, OD650, 24 h (AID 1178); settings: higher = more signal, called active from +8 up or from −8 down;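 further: growth measured as culture turbidity by optical density at 650 nm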
# [8] = E. coli acrAB mutant growth effects, primary screen, E. coli filamentation inducers, strain DRC39, OD650, 48 h (AID 1179);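 further: screen aims at cell division blockers that make cells filament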; settings: E. coli DRC39 delta-acrAB growth, higher = more signal, called active from +8 up or from −8 down
# [9] = RPMI8226 myeloma cell viability, profiling panel, resazurin fluorescence, basal, 24 h, PK04 Diversity Set (AID 1180); settings: higher = more signal;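 further: RPMI8826 multiple myeloma cell line at 5000 cells per well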
# [10] = biological target: E3 ubiquitin-protein ligase XIAP (Homo sapiens) (UniProt P98170); experiment: XIAP binders, primary screen, biophysical, small-molecule microarray, fluorescence 635 nm (AID 1181); settings: small-molecule microarray binding, higher = more signal;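 further: score merges 667 nm emission and signal to noise over triplicate slides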
# Chain of E3 ubiquitin-protein ligase XIAP (Homo sapiens) (P98170 whole entry, looked up): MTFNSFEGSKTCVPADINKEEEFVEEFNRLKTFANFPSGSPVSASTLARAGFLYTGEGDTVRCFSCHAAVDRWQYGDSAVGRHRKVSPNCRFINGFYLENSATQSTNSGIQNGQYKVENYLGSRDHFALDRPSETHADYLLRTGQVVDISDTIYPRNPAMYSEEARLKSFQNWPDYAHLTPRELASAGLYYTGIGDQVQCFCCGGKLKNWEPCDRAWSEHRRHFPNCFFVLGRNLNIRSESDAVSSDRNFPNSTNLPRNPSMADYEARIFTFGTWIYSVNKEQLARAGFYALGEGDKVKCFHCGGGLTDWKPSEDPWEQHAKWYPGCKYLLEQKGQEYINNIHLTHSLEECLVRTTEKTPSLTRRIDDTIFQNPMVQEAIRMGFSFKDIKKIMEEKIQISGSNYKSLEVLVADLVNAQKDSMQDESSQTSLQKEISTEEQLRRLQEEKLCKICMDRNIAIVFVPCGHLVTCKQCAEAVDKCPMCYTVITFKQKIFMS
# [11] = test system: XIP peptide (Xip251-270) binding; experiment: small-molecule binders of XIP peptide, primary screen, biochemical, small-molecule microarray, fluorescence 635/667 nm, 0.1 µg/mL protein (AID 1182); settings: fluorescent protein binding, 635 nm, higher = more signal, called active from +8 up or from −8 down
# [12] = test system: XIP peptide (Xip251-270); experiment: small-molecule binders of XIP peptide, primary screen, biochemical, small-molecule microarray, fluorescence 635/667 nm, 0.5 µg/mL protein (AID 1183); settings: small-molecule microarray binding, fluorescence 635 nm; higher = more signal
# [13] = Plasmodium falciparum growth inhibition, primary screen, strain 3D7, DAPI fluorescence, 100 nL (AID 1184);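 further: parasites grown inside human red blood cells in medium with human serum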; settings: P. falciparum 3D7 growth, 3 d, higher = more signal
# [14] = biological target: Homeobox protein Hox-A13 (Mus musculus) (UniProt Q62424); experiment: inhibitors of HoxA13-DNA binding, primary screen, biochemical, fluorescence polarization, labeled oligonucleotide (AID 1185); settings: 15 min, higher = more signal, called active from +8 up or from −8 down
# Chain of Homeobox protein Hox-A13 (Mus musculus) (Q62424 whole entry, looked up): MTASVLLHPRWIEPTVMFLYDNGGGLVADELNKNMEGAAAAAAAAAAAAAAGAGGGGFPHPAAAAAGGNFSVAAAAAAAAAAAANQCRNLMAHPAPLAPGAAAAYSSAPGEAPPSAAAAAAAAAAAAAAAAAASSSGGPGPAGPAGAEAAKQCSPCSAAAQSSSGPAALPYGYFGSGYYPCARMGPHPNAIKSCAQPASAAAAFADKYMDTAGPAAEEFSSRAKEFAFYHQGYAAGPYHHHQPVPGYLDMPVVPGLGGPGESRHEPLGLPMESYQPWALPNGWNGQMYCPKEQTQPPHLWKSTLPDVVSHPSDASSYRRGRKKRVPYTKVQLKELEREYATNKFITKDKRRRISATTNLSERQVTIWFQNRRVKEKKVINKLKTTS
# [15] = inhibitors of hydroxyurea-induced Chk1 phosphorylation, primary screen, imaging, HeLa, phospho-Chk1 antibody, percent positive cells (AID 1186); settings: hydroxyurea-induced phospho-Chk1 immunofluorescence imaging, higher = more signal
# [16] = inhibitors of hydroxyurea-induced Chk1 phosphorylation, primary screen, imaging, HeLa, phospho-Chk1 nuclear intensity (AID 1187); settings: hydroxyurea-induced phospho-Chk1 immunofluorescence imaging, higher = more signal
SMILES,z-score [1],z-score [2],z-score [3],composite z-score [4],z-score [5],z-score [6],z-score [7],z-score [8],z-score [9],composite z-score [10],composite z-score [11],composite z-score [12],z-score [13],z-score [14],z-score [15],z-score [16]
COC(=O)[C@@]1(Cc2ccccc2N=[N+]=[N-])N=C(c2ccc(OCCCO)cc2)O[C@H]1c1ccccc1CN=[N+]=[N-],-4.57,1.16 (inactive),-8.21 (active),0.648 (inactive),0.383 (inactive),0.992 (inactive),0.23 (inactive),0.887 (inactive),-7,0.264,0.367 (inactive),0.82,-2.29,1.05 (inactive),-0.352 (inactive),-0.735 (inactive)
CCOC(=O)C1=CCC(c2cccc3ccccc23)N(S(=O)(=O)c2ccc(C)cc2)C1 (centres undefined),-0.739,0.66 (inactive),-1.56 (inactive),-0.384 (inactive),0.518 (inactive),-0.225 (inactive),-0.601 (inactive),0.0759 (inactive),-3.43,0.397,0.225 (inactive),0.449,-1.77,-1.57 (inactive),0.18 (inactive),-0.129 (inactive)
Cc1ccc([C@@H]2CC=C(C(=O)O)[C@H](c3ccccc3)N2S(=O)(=O)c2ccc(C)cc2)cc1,-1.02,-2.08 (inactive),-1.26 (inactive),-0.527 (inactive),-0.405 (inactive),0.0193 (inactive),-1.36 (inactive),-1.3 (inactive),-1.99,-0.202,1.71 (inactive),0.909,-0.745,-7.09 (inactive),-0.489 (inactive),-0.824 (inactive)
O=C1O[C@H](c2ccccc2)[C@H](c2ccccc2)N2[C@H]1[C@@H](C(=O)NC[C@H](O)c1ccccc1)[C@]1(C(=O)Nc3ccc(C#CC4=CCCCC4)cc31)[C@H]2c1ccc(OCCO)cc1,0.0374,1.17 (inactive),-2 (inactive),-0.186 (inactive),2.05 (inactive),3.28 (inactive),-0.227 (inactive),0.262 (inactive),-3.18,-0.316,1.21 (inactive),0.658,-0.435,3.43 (inactive),-0.22 (inactive),-0.301 (inactive)
C=CCC(OC(C)=O)[C@@H]1[C@@H](N(Cc2ccc(-c3ccccc3)cc2)C(=O)c2ccc(-c3ccccc3)cc2)c2cc(OCCCO)ccc2N1C(=O)Cc1ccc(OC)cc1 (some centres undefined),-0.149,0.335 (inactive),0.108 (inactive),-0.979 (inactive),0.0429 (inactive),-1.14 (inactive),-0.0223 (inactive),0.185 (inactive),0.202,-0.0596,0.195 (inactive),-0.126,-0.314,-1.31 (inactive),-0.282 (inactive),-0.47 (inactive)
Cc1ccc(S[C@]2(C(=O)NC(C)C)CC(=O)N(Cc3cc(C(F)(F)F)cc(C(F)(F)F)c3)[C@@H]2c2ccc(CO)cc2I)cc1,0.53,-2.86 (inactive),-2.27 (inactive),0.4 (inactive),0.447 (inactive),-0.59 (inactive),0.498 (inactive),1.02 (inactive),-2.55,-0.209,0.351 (inactive),0.667,0.201,-2.81 (inactive),0.392 (inactive),0.52 (inactive)
O=C(NCc1ccccc1)c1ccc(Br)cc1[N+](=O)[O-],0.0759,-2.42 (inactive),0.0636 (inactive),-1.37 (inactive),-0.131 (inactive),-0.465 (inactive),0.986 (inactive),-0.411 (inactive),-0.447,-0.127,0.103 (inactive),0.0871,2.11,0.513 (inactive),0.225 (inactive),0.119 (inactive)
C=CCC(OC(C)=O)[C@@H]1[C@@H](N(Cc2cccc3ccccc23)C(=O)c2ccc(C)cc2)c2cc(OCCCO)ccc2N1C(=O)c1ccc(-c2ccccc2)cc1 (some centres undefined),0.335,-0.93 (inactive),1.01 (inactive),-2 (inactive),-0.0178 (inactive),-1.51 (inactive),0.611 (inactive),0.861 (inactive),0.734,0.146,-0.115 (inactive),0.481,-1.93,-0.128 (inactive),-0.35 (inactive),-0.844 (inactive)
COc1cc(Cc2cc3c(c(CCc4ccccc4)n2)[Si](C(C)C)(C(C)C)OC3)cc(OC)c1OC,1.47,-0.0438 (inactive),0.273 (inactive),-0.606 (inactive),0.726 (inactive),0.404 (inactive),-0.171 (inactive),0.365 (inactive),0.815,0.107,-0.521 (inactive),-0.122,-2.33,-3.47 (inactive),-0.0504 (inactive),-0.0848 (inactive)
CCC1=C2CN(Cc3ccccc3Br)[C@@H]([C@@H](O)Cc3ccccc3)C2C=CCC1 (some centres undefined),0.596,-5.76 (inactive),-1.3 (inactive),-2.74 (inactive),-0.693 (inactive),-0.177 (inactive),1 (inactive),0.441 (inactive),-1.25,0.0451,-0.314 (inactive),0.509,-1.92,-7.8 (inactive),-0.0994 (inactive),-0.311 (inactive)
CC(C)[C@H]1NC(=O)[C@@]23C(=O)N[C@@H](Cc4ccccc4)C2[C@H](C)[C@@]2(C)O[C@H]2C3/C=C/C/C=C\CNC(=O)[C@H](C)NC1=O (some centres undefined),-0.546,0.976 (inactive),0.323 (inactive),-0.0591 (inactive),1.13 (inactive),1.01 (inactive),-0.198 (inactive),-0.301 (inactive),0.142,-0.129,-0.311 (inactive),-0.791,-0.162,-6.31 (inactive),0.126 (inactive),0.42 (inactive)
O=C1C[C@@](C(=O)NCCN2CCOCC2)(c2ccc([N+](=O)[O-])cc2)[C@@H](c2ccc(CO)cc2)N1C1CCCCC1,-0.0886,-0.359 (inactive),0.836 (inactive),0.231 (inactive),0.292 (inactive),-0.206 (inactive),0.497 (inactive),0.274 (inactive),0.906,-0.142,1.01 (inactive),0.818,-1.6,-4.21 (inactive),-0.0132 (inactive),0.434 (inactive)
O=C1C2C=CC(C(O)C#Cc3ccccc3)N(Nc3ccccc3)C2C(=O)N1c1ccccc1 (centres undefined),0.198,-3.55 (inactive),-0.279 (inactive),-0.766 (inactive),0.875 (inactive),0.143 (inactive),-0.169 (inactive),-0.143 (inactive),0.0581,-0.189,-0.115 (inactive),0.176,0.801,-4.05 (inactive),-0.0484 (inactive),-0.217 (inactive)
COc1ccc(C(=O)Nc2ccc(CN3C(=O)[C@]4(O[C@H](CCn5cc(CCO)nn5)[C@@H]([Si](C)(C)c5ccc(OC)cc5)[C@@H]4C)c4ccccc43)cc2)cc1,-2.97,-5.51 (inactive),-6.19 (inactive),0.597 (inactive),0.307 (inactive),2.44 (inactive),1.09 (inactive),0.72 (inactive),-3.23,-0.0129,-0.154 (inactive),0.621,-2.78,-3.55 (inactive),0.188 (inactive),0.686 (inactive)
N#Cc1ccc(NN2C(C(O)c3ccc(I)cc3)C=CC3C(=O)N(c4ccccc4)C(=O)C32)cc1 (centres undefined),-1.59,0.179 (inactive),-1.34 (inactive),-0.165 (inactive),0.944 (inactive),0.62 (inactive),-0.904 (inactive),-0.397 (inactive),-0.328,-0.256,0.816 (inactive),0.464,0.175,-1.01 (inactive),-0.308 (inactive),0.145 (inactive)
[N-]=[N+]=NCc1ccccc1C[C@]1(C(=O)N2CCCCC2)N=C(c2ccc(OCCCO)cc2)O[C@H]1c1ccccc1CN=[N+]=[N-],-0.182,1.06 (inactive),-1.32 (inactive),-0.266 (inactive),1.76 (inactive),0.736 (inactive),0.0687 (inactive),-0.352 (inactive),-2.22,0.377,1.52 (inactive),0.811,-2.32,1.1 (inactive),-0.0016 (inactive),0.164 (inactive)
O=C1O[C@@H](c2ccccc2)[C@@H](c2ccccc2)N2[C@@H](c3ccc(OCCO)cc3)[C@]3(C(=O)Nc4ccc(C#CCCO)cc43)[C@@H](C(=O)N3CCN(c4ncccn4)CC3)[C@H]12,1.26,1.35 (inactive),0.833 (inactive),-1.58 (inactive),1.55 (inactive),2.04 (inactive),1.05 (inactive),0.17 (inactive),2.17,0.19,0.42 (inactive),0.721,-2.03,-0.282 (inactive),0.396 (inactive),0.92 (inactive)
CC(=O)NCCCC[C@@H]1NC(=O)[C@@H]2C[C@H](C(=O)NCc3ccc(F)cc3)[C@H](c3cccc(OCCO)c3)N2C1=O,-0.352,0.473 (inactive),0.0366 (inactive),-0.79 (inactive),0.298 (inactive),0.625 (inactive),-0.34 (inactive),-0.17 (inactive),0.168,-0.335,0.356 (inactive),0.117,0.447,-4.11 (inactive),0.676 (inactive),0.312 (inactive)
COc1ccc([Si](C)(C)[C@H]2[C@H](CC(=O)N(CCO)Cc3ccccc3)O[C@@]3(C(=O)N(C)c4ccccc43)[C@@H]2C)cc1,0.514,-1.42 (inactive),-0.0262 (inactive),-0.0113 (inactive),0.72 (inactive),0.11 (inactive),0.681 (inactive),0.455 (inactive),0.216,0.001,0.0642 (inactive),0.369,-0.134,-6.95 (inactive),-0.217 (inactive),-0.251 (inactive)
